In the library only some 4.4% were active in any assay of this set; here they are far more common.
USP1-UAF1 inh = USP1/UAF1 (human) deubiquitinase inhibition; O94782; recombinant USP1/UAF1, Ub-Rhodamine cleavage fluorescence; Potency, µM (highest dose often 57.1 µM), inactives show at the highest dose activity change, negative = inhibition, hits mostly inhibitors; 0.23% of 390,000 active; AID 743255; active = well fitted inhibition curve with a large enough effect; also: potency is read from the fitted curve at half-maximal effect; % is scaled to controls: 0 for no effect and ±100 for the full control effect; nearly all actives have a fitted effect of over 60% in size
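Step one: compound is pinned into 1nM USP1/UAF1 in HEPES pH 7.8 buffer with TCEP. Step two: 15 min room-temperature incubation. Step three: Ub-Rho (150nM final) starts cleavage, tracked by fluorescence over six one-minute reads.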
D1 ag = activates the human D1 dopamine receptor | HEK293 T-REx D1 cells, calcium flux, agonist mode | P21728 | activation, % at 2 µM | 1% of 360,000 active; also: 0% is about no effect
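Inducible HEK293 T-REx D1 cells, force-coupled to calcium signalling, were plated at 4000 cells/well with tetracycline and held overnight at 30 C. After no-wash calcium dye loading, compound-evoked calcium rise over 180 s flagged agonists.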
D1 PAM = potentiators of human D1 dopamine receptor; 0.036% of 360,000 active; potentiation, % at 10 µM; HEK293 TREx D1 cells, calcium flux, dopamine EC20 potentiation; AID 504651; P21728; in the data active = potentiation above about 30%; also: 0% is about no effect
D1 antag = antagonists of human D1 dopamine receptor; P21728; HEK293 TREx D1 cells, calcium flux, dopamine EC80; hits give low values; activity change, negative = inhibition, % at 10 µM; 3.2% of 360,000 active; AID 504652; in the data active = activity change below about -30%; also: % is scaled to controls: 0 for no effect and ±100 for the full control effect
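Tetracycline-induced HEK293 Trex D1 cells, force-coupled to calcium, dye-loaded; compounds added and read 180 s, then EC80 dopamine added and calcium flux tracked kinetically another 180 s.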
TRHR enhancer = allosterically enhances the human TRH receptor. P34981. TRHR cells, fluo-8 calcium fluorescence, EC20 TRH enhancement. enhancement, % at 2 µM. 0.66% of 360,000 active. AID 493056; in the data active = enhancement above about 30%; also: 0% is about no effect
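Enhancer read-out: after compound pinning and an initial kinetic agonist-mode read, an EC20 of TRH (10 nM final) was injected and fluo-8 calcium signal (Ex 480/Em 530) followed at 1 s/cycle for 100 cycles in TRHR-expressing cells.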
TRHR ag = TRH receptor (human) agonism | activation, % at 2 µM | 0.18% of 360,000 active | TRHR cells, calcium flux fluo-8, FDSS agonist mode; also: 0% is about no effect
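Read-out: compound-evoked intracellular calcium rise in TRHR cells, fluo-8 dye, kinetic FDSS fluorescence at 1 s/cycle following a 10-cycle baseline. Cells cultured overnight before dye loading (30 min–1.5 h, RT).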
Starred values were filed as active, the others as inactive; ? = inconclusive; · = no result given. Rule as the data show it, unless noted: active = activation above about 30%; inactive = the rest.

SMILES	USP1-UAF1 inh	D1 ag	D1 PAM	D1 antag	TRHR enhancer	TRHR ag
CC1(C)Cc2c(cnn2-c2ccc(F)cc2)C(NC(=O)CCN2CCCCO2)C1 (centres undefined)	0%	4	1	4	37*	0
O=C(CCS(=O)(=O)c1ccc(Br)s1)Nc1cc(C(F)(F)F)cc(C(F)(F)F)c1	-11%	9	0	2	-3	1
O=C(CN1C(=O)c2ccccc2S1(=O)=O)NC1CC2CCC1C2 (centres undefined)	?	0	·	-73*	4	0
O=C(/C=C/c1ccc(F)cc1)Nc1nc2n(n1)C(c1ccc(Cl)cc1)C=C(c1ccccc1)N2 (centres undefined)	-17%	2	3	1	-3	-1
C/C=C(/C)C(=O)O[C@@H]1c2cc3c(c(OC)c2-c2c(cc(OC)c(OC)c2OC)[C@@H](OC(C)=O)[C@@H](C)[C@H]1C)OCO3	-29%	3	-3	-62*	-7	0
COc1ccc(-c2nonc2NC(=O)c2oc3ccccc3c2C)cc1OC	-1%	2	-1	-22	2	0
CCCOC1CCCN(C(=O)c2ccc(OC3CCN(C(=O)CCOC)CC3)cc2)C1 (centres undefined)	-10%	2	-6	-1	3	0
Cc1ccc(N2CCN(C(=S)c3ccc(N(C)C)cc3)CC2)cc1	-10%	1	-4	-11	-5	-1
Cc1ccc(NS(=O)(=O)c2cc(Br)cc3c2N(C(=O)C2CC2)CC3)cc1C	-35%	4	-3	-23	-5	0
Cc1ccccc1C(=O)c1cccn1CC(=O)NCCCN1CCCCC1	-20%	-1	0	15	-1	0
Cc1ccc(-c2noc(CCC(=O)NCCCN3CCN(c4ccc(F)cc4)CC3)n2)cc1	-18%	25	-14	-83*	-6	0
CCC(=O)N1CCc2cc(Br)cc(S(=O)(=O)N3CCCC(C(=O)Nc4cccc(F)c4)C3)c21 (centres undefined)	-12%	0	2	-3	4	-1
Cc1ccc(/C=C/C(=O)Nc2nn[nH]n2)o1	-8%	3	-3	-1	1	0
O=C(COc1ccc(Cl)cc1)Nc1ccc2nc(SCC(=O)N3CCOCC3)sc2c1	-25%	11	-2	-36*	-1	1
Cc1ccc(-c2cc(C(F)(F)F)n3nc(C(=O)Nc4sc5c(c4C#N)CCC(C)C5)cc3n2)cc1 (centres undefined)	-23%	0	-6	-37*	2	2
COc1ccc(-n2ncc(C(=O)NCCCN3CCCCC3)c2C2CCN(C(=O)OC(C)(C)C)CC2)cc1	-4%	1	-3	-18	-1	2
Cc1nnn(C23C[C@@H]4C[C@@H](CC(C(=O)N5CCN(c6ccccc6)CC5)(C4)C2)C3)n1	-12%	0	-2	-34*	-1	-1
CC(=O)C1=C(c2cccc([N+](=O)[O-])c2)N(C(C)=O)n2c(C)nnc2S1	14µM*	-1	-8	-23	-1	1
CCc1nnc2c(NCc3ccc(F)cc3)nc3ccccc3n12	-11%	6	-3	-13	0	1
Cc1cccc(NC(=O)c2cccc(N3CCCS3(=O)=O)c2)c1	-31%	3	1	3	-1	0
CCC(NC(=O)Nc1cc(Cl)ccc1OC)c1c(-n2cccc2)sc2c1CCN(C)C2 (centres undefined)	?	6	-1	-2	0	1
Cc1cc2oc3c(c(=O)c2cc1C)C1(C(=O)N(C)c2ccccc21)N(CCO)C3=O (centres undefined)	-28%	0	1	7	1	0
Cn1c(CCN2CCN(c3ccccc3)CC2)nc2cc(NC(=O)c3ccco3)ccc21	-22%	0	1	-2	33*	0
CCOc1cc(-c2ccc(OC(=O)c3ccc(OC)cc3)c(OC)c2)cc(=O)c2c(C)oc(C)c12	-21%	9	-2	9	-1	2
O=C(Nc1ccc(F)cc1F)c1cc2nc3c(c(C(F)(F)F)n2n1)CCCC3	-20%	0	-4	-33*	-5	0
CC(C)Oc1ccc(C(=O)N2CC(=O)Nc3ccc(F)cc3C2c2ccc(F)cc2)cc1 (centres undefined)	?	3	0	8	4	0
COC(=O)Cc1c(C)c2ccc(OCC(=O)N(C)C)cc2oc1=O	-7%	4	-2	-3	30*	1
